# The full data set covers some 7,900 targets. This sample favours those with a hit. About 0.6% of all pairs of compound and target were hits. A number with no mark means an inactive call.
# Columns and labels:
# Assay in all cases: log2 fold change, soluble protein after heating vs DMSO (PISA); higher = thermal stabilisation; K562 cells, 10 uM, 30 min; active = over 0.2 and 3.5 SD of the protein, either way, in both replicates (recomputed)
# [1] = compound: COC1=CC=C(C=C1)CN2C=CC3=C2C=C(C=C3)C(=O)NO
# Procedure, shortened: (§1)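 For each measurement, 10 μM compound was applied for 30 min to K562 cells at 2×10^6 cells/mL. Aliquots were heated for 3 min across 48°C-58°C, pooled, and extracted in PBS with 0.5% NP-40 at 4°C; the supernatant after 21,000xg for 90 min was soluble protein. This was quantified by TMTpro 16plex LC-MS/MS with channel sums equalised, and thermal stability was reported relative to control samples from duplicates, on a log2 fold-change scale.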
# filanesib = compound: CON(C)C(=O)N1N=C(c2cc(F)ccc2F)S[C@@]1(CCCN)c1ccccc1 [filanesib]
# Procedure, shortened: as §1
# zotarolimus = compound: CO[C@H]1C[C@@H]2CC[C@@H](C)[C@@](O)(O2)C(=O)C(=O)N2CCCC[C@H]2C(=O)O[C@H]([C@H](C)C[C@@H]2CC[C@H](n3cnnn3)[C@H](OC)C2)CC(=O)[C@H](C)/C=C(\C)[C@@H](O)[C@@H](OC)C(=O)[C@H](C)C[C@H](C)/C=C/C=C/C=C/1C [zotarolimus]
# Procedure, shortened: as §1
# idasanutlin = compound: COc1cc(C(=O)O)ccc1NC(=O)[C@@H]1N[C@@H](CC(C)(C)C)[C@](C#N)(c2ccc(Cl)cc2F)[C@H]1c1cccc(Cl)c1F [idasanutlin]
# Procedure, shortened: as §1
# alisertib = compound: COc1cc(Nc2ncc3c(n2)-c2ccc(Cl)cc2C(c2c(F)cccc2OC)=NC3)ccc1C(=O)O [alisertib]
# Procedure, shortened: as §1
# [2] = compound: COc1cc2nc(-c3cc(F)ccc3O)nc(N[C@@H]3CNC[C@H]3C(C)(C)O)c2cc1OC
# Procedure, shortened: as §1
# gefitinib = compound: COc1cc2ncnc(Nc3ccc(F)c(Cl)c3)c2cc1OCCCN1CCOCC1 [gefitinib]
# Procedure, shortened: as §1
# [3] = compound: COc1cccc2cc(-c3nc([C@H]4CC[C@H](C(=O)O)CC4)n4ncnc(N)c34)[nH]c12
# Procedure, shortened: as §1
# lapatinib = compound: CS(=O)(=O)CCNCc1ccc(-c2ccc3ncnc(Nc4ccc(OCc5cccc(F)c5)c(Cl)c4)c3c2)o1 [lapatinib]
# Procedure, shortened: as §1
# pictilisib = compound: CS(=O)(=O)N1CCN(Cc2cc3nc(-c4cccc5[nH]ncc45)nc(N4CCOCC4)c3s2)CC1 [pictilisib]
# Procedure, shortened: as §1
# Chain of UniProt Q9NTI5 (Q9NTI5 whole entry, looked up): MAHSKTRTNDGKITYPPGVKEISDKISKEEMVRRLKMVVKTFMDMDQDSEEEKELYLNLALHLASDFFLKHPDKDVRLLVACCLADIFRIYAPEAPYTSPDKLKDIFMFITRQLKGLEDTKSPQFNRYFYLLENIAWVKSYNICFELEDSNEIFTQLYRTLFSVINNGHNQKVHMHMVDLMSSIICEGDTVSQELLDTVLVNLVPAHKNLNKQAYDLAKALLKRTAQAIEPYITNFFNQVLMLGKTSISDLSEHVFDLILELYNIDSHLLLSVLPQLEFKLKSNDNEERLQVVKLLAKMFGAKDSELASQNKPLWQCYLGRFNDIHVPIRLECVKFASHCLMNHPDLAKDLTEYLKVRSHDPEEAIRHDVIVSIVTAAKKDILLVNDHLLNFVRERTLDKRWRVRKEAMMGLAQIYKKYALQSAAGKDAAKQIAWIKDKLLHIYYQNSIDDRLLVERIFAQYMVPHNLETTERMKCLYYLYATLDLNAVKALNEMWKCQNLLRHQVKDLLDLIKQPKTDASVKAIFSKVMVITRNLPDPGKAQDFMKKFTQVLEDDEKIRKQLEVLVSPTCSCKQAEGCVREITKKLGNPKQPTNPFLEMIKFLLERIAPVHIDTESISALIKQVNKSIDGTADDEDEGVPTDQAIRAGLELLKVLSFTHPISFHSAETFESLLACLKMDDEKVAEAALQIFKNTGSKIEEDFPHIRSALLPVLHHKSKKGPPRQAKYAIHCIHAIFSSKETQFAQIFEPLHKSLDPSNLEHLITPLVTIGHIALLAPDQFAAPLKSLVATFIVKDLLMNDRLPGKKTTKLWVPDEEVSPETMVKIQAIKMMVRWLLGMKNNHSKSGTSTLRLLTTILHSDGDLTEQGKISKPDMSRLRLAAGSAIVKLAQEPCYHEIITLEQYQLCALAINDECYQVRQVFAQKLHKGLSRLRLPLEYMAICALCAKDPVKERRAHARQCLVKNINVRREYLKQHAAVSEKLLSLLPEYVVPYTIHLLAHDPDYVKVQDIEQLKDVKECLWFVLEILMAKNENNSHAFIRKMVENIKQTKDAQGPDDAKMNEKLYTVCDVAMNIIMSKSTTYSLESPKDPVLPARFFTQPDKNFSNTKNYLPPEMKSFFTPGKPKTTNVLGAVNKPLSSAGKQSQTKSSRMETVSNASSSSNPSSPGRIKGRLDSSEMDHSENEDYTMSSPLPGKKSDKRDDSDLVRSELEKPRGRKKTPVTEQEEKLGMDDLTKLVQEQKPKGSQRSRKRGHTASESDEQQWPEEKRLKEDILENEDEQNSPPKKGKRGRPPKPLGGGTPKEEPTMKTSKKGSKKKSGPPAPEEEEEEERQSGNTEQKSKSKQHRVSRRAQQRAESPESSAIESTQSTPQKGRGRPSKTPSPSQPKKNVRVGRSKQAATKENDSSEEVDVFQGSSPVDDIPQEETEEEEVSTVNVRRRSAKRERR
# Chain of UniProt O00329 (O00329 whole entry, looked up): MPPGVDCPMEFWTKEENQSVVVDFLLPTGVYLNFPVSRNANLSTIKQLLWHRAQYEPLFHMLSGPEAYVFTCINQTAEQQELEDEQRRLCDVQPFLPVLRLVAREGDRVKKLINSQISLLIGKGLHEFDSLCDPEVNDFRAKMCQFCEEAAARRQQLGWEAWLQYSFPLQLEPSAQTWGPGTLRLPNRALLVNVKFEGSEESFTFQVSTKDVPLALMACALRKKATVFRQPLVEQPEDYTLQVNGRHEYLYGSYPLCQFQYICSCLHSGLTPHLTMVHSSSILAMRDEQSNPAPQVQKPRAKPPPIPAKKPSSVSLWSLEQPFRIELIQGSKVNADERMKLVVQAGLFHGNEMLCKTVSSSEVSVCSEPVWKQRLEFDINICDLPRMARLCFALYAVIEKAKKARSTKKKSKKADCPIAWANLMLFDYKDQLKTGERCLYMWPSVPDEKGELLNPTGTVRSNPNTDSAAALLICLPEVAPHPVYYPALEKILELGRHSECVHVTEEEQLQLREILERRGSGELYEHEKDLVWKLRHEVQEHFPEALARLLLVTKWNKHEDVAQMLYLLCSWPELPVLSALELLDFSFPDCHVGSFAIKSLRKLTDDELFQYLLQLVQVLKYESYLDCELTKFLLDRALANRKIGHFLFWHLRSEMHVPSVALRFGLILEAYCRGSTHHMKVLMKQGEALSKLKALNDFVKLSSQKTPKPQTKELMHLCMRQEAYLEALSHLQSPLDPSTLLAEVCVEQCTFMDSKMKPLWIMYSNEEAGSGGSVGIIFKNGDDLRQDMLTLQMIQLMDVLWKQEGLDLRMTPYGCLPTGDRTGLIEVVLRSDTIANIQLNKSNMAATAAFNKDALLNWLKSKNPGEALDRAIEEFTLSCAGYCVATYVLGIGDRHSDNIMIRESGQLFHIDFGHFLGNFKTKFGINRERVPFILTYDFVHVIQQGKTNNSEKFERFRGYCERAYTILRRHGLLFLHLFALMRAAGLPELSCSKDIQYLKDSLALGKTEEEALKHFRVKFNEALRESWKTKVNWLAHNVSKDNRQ
# Chain of UniProt Q5VTL8 (Q5VTL8 whole entry, looked up): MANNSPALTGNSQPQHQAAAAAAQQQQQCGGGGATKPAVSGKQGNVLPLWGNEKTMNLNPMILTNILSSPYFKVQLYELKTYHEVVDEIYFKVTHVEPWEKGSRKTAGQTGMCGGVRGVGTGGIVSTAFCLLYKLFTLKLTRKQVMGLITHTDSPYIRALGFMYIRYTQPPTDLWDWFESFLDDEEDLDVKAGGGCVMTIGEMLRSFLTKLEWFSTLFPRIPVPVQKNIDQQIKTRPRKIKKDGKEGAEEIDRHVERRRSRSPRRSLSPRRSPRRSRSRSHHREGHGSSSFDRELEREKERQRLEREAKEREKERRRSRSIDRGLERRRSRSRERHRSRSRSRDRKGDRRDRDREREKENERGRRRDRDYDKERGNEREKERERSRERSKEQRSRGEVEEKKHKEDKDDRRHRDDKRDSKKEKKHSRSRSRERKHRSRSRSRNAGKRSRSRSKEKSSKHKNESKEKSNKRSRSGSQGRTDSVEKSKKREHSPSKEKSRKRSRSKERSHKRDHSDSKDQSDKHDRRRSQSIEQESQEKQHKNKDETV
# Chain of UniProt Q86YH6 (Q86YH6 whole entry, looked up): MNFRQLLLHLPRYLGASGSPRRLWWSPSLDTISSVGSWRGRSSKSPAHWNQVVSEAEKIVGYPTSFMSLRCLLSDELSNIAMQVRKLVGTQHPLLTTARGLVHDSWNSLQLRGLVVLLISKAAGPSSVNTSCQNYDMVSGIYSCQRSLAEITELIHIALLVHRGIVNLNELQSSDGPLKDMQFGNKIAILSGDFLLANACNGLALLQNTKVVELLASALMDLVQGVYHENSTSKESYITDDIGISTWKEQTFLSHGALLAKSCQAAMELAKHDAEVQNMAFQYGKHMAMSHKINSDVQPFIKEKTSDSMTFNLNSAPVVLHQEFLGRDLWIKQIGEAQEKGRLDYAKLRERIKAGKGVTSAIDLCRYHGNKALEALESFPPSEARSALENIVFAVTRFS
# Chain of UniProt P15735 (P15735 whole entry, looked up): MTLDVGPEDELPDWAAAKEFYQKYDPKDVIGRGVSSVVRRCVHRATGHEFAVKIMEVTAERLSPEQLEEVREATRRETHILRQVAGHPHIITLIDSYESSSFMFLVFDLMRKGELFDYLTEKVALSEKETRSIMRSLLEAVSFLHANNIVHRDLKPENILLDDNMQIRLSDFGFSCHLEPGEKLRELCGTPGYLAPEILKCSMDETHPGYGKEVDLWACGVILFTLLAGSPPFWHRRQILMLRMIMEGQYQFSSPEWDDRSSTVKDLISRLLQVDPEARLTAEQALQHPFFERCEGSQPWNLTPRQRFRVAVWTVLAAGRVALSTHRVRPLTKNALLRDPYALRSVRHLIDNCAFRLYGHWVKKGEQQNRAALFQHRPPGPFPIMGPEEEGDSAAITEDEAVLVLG
# Chain of UniProt Q15126 (Q15126 whole entry, looked up): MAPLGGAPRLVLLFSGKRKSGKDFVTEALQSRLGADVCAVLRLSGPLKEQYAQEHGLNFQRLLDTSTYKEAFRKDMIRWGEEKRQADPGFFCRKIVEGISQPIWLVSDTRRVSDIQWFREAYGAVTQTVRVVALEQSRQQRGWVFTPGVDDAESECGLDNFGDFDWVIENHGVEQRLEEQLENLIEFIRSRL
# Chain of UniProt Q9H5K3 (Q9H5K3 whole entry, looked up): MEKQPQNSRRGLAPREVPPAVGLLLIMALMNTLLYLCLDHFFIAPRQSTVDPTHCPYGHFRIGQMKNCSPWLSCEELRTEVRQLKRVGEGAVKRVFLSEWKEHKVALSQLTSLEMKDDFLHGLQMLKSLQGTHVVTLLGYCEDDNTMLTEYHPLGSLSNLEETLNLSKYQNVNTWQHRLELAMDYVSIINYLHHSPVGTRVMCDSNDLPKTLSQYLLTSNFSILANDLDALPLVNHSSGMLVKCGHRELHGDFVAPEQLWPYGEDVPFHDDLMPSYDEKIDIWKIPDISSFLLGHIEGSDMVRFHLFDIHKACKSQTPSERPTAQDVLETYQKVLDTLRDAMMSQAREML
# Chain of UniProt Q6GMV3 (Q6GMV3 whole entry, looked up): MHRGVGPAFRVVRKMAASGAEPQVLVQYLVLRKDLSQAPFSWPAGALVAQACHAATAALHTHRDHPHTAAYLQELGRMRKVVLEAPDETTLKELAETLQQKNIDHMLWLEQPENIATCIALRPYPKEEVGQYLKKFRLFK
# Chain of UniProt P31323 (P31323 whole entry, looked up): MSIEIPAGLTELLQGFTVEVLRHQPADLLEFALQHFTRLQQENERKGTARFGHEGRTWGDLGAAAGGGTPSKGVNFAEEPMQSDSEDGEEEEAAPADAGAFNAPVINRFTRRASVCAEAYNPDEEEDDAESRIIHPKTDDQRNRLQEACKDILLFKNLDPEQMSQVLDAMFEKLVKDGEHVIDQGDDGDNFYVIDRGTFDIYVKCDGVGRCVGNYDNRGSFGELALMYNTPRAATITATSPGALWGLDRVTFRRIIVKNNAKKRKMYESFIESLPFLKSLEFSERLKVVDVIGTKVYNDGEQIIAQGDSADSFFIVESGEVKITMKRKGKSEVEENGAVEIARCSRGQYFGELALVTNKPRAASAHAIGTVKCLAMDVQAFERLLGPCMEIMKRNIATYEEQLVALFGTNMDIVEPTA
Target,log2 fold change [1],log2 fold change (filanesib),log2 fold change (zotarolimus),log2 fold change (idasanutlin),log2 fold change (alisertib),log2 fold change [2],log2 fold change (gefitinib),log2 fold change [3],log2 fold change (lapatinib),log2 fold change (pictilisib)
PRKAG1 isoform 3 (UniProt P54619),-0.02,-0.036,0,-0.004,0.022,0.008,0.002,0.049,-0.055,-0.037
PHKG2 (UniProt P15735),0.014,-0.01,-0.051,0.007,-0.026,0.219,-0.063,0.015,0.105,-0.055
PTRHD1 (UniProt Q6GMV3),-0.051,0.065,-0.008,0.042,-0.103,-0.025,0.085,0.068,-0.061,0.02
PPP1R14A (UniProt Q96A00),0.016,0.031,-0.028,-0.013,-0.041,0.039,0.012,-0.079,-0.057,0.017
POLR2M (UniProt P0CAP2),-0.025,-0.004,-0.05,-0.022,-0.015,0.094,-0.08,0.054,-0.044,-0.254 (active)
PSMB9 (UniProt P28065),0.25,0.189,-0.08,-0.028,–,0.246,–,–,-0.064,-0.006
PRKD3 (UniProt O94806),-0.062,-0.002,0.084,0.171,-0.039,–,–,0.149,–,0.255
PTGR2 (UniProt Q8N8N7),-0.13,-0.155,0.195,0.122,-0.03,-0.04,0.035,0,0.125,0.313
PKN2 (UniProt Q16513),0.001,-0.085,0.01,-0.016,–,-0.069,0.004,0.034,-0.013,0
PCYT1A (UniProt P49585),0.006,-0.005,0.035,-0.015,0.025,-0.05,-0.012,-0.037,0.018,0.03
PPP2R5A (UniProt Q15172),0.034,-0.135,0.002,-0.206,-0.064,0.032,-0.043,0.005,0.047,-0.096
PLSCR1 (UniProt O15162),-0.017,0.01,-0.012,0.033,-0.006,-0.046,0.016,0.145,0.051,0.037
PHAX (UniProt Q9H814),-0.01,0.045,0.004,0.018,-0.057,-0.09,0.007,0.032,0.039,0.002
PSMB4 (UniProt P28070),-0.033,0.034,-0.011,-0.012,-0.031,-0.074,-0.038,0.005,0.03,-0.026
PIK3R1 (UniProt P27986),0.01,-0.041,-0.002,-0.027,-0.075,0.054,0.045,0.014,-0.005,0.048
PATL1 (UniProt Q86TB9),-0.015,-0.009,0.076,0.049,-0.035,-0.135,–,0.069,0.05,-0.115
PGGHG (UniProt Q32M88),-0.022,0.073,0.024,0.162,-0.123,0.082,-0.062,0.041,-0.08,0.042
PIP4P2 (UniProt Q8N4L2),0.053,-0.383 (active),0.027,0.14,0.022,0.007,0.009,-0.016,0.03,0.061
PRKCQ (UniProt Q04759),-0.044,-0.027,0.052,-0.003,-0.018,-0.206,0.021,-0.008,0.041,-0.053
PRG4 (UniProt Q92954),0.17,0.081,-0.955 (active),0.174,0.01,–,0.034,0.229,–,-0.062
POM121 (UniProt Q96HA1),-0.03,0.055,-0.018,0.146,–,-0.027,-0.002,–,-0.01,0.003

Target,log2 fold change [1],log2 fold change (filanesib),log2 fold change (zotarolimus),log2 fold change (idasanutlin),log2 fold change (alisertib),log2 fold change [2],log2 fold change (gefitinib),log2 fold change [3],log2 fold change (lapatinib),log2 fold change (pictilisib)
PDSS2 (UniProt Q86YH6),0.23,0.025,0.184,0.157,–,-0.286,0.15,–,0.162,-0.038
PRPF38B (UniProt Q5VTL8),-0.004,0.163,0.016,0.039,-0.09,0.083,0.002,0.043,0.027,0.065
PRKAR2B (UniProt P31323),-0.032,0.06,0.153,0.05,-0.007,-0.63 (active),-0.026,-0.024,0.048,-0.056
PSMC1 (UniProt P62191),-0.062,0.03,-0.013,0.009,-0.049,-0.018,-0.05,-0.015,0.054,-0.006
PLCL1 (UniProt Q15111),0.048,-0.036,0.09,0.062,-0.107,–,0.118,0.229,–,-0.073
PI4K2B (UniProt Q8TCG2),-0.035,-0.059,-0.014,-0.034,-0.059,–,0.4,-0.054,–,0.051
PDE6D (UniProt O43924),-0.036,0.101,-0.179,-0.092,-0.031,–,0.076,0.002,–,0.078
PLA2G15 (UniProt Q8NCC3),-0.041,-0.076,-0.007,0.01,0.095,0.03,0.001,0.056,-0.001,-0.01
PDS5B (UniProt Q9NTI5),0.065,0.104,0.037,-0.07,-0.05,-0.188,0.123,0.078,-0.206,0.066
PELP1 (UniProt Q8IZL8),-0.096,-0.022,0.012,0.012,-0.045,-0.033,-0.002,0.042,0.031,-0.074
PSMD11 (UniProt O00231),0.018,-0.011,0.028,0.004,-0.058,-0.052,-0.043,-0.071,0.086,0.003
POMK (UniProt Q9H5K3),-0.025,-0.019,-0.101,-0.017,0.077,-0.037,-0.02,0.04,0.067,0.077
PIK3CD (UniProt O00329),-0.016,0.029,-0.098,0.105,–,0.02,–,–,-0.018,–
PSMC6 (UniProt P62333),-0.059,0.083,-0.003,0.005,-0.093,-0.024,-0.038,-0.057,0.049,-0.054
POLR2D (UniProt O15514),0.02,0.009,-0.029,-0.083,-0.159,-0.021,-0.001,0.043,0.017,-0.026
PSMD13 (UniProt Q9UNM6),-0.127,0.095,0.009,-0.054,-0.04,-0.025,-0.026,-0.05,0.038,-0.01
PRKACA (UniProt P17612),0.05,-0.076,-0.034,0.006,-0.078,0.088,-0.004,0.028,0.025,0.068
POP1 (UniProt Q99575),0.025,-0.023,0.033,-0.009,-0.054,-0.109,0.012,0.021,0.084,-0.01
PCTP (UniProt Q9UKL6),-0.007,-0.175,-0.066,0.029,-0.081,-0.239 (active),-0.024,-0.031,0.052,0.392 (active)
PHRF1 (UniProt Q9P1Y6),–,–,–,–,-0.001,0.049,–,-0.121,0.194,–
PSMA3 (UniProt H0YJ03),0.362,–,-0.004,0.009,–,0.203,–,–,0.021,–

Target,log2 fold change [1],log2 fold change (filanesib),log2 fold change (zotarolimus),log2 fold change (idasanutlin),log2 fold change (alisertib),log2 fold change [2],log2 fold change (gefitinib),log2 fold change [3],log2 fold change (lapatinib),log2 fold change (pictilisib)
POGZ (UniProt Q7Z3K3),-0.066,-0.021,0.008,0.01,–,0.095,–,–,-0.086,0.082
PDE4DIP (UniProt E9PS60),0,–,-0.032,–,–,–,–,–,–,–
PSMD8 (UniProt K7EK21),–,–,-0.174,–,–,–,–,–,–,–
PHLDB1 isoform 2 (UniProt Q86UU1),0,–,0.014,-0.033,-0.098,-0.069,0.149,-0.032,-0.039,-0.498 (active)
PSMC3 (UniProt E9PLG2),-0.612,0.17,–,–,0.071,–,–,0.079,–,–
PPP1R12C (UniProt Q9BZL4),–,0.066,–,–,0.071,-0.237,0.074,-0.009,0.084,-0.228
PCBP2 (UniProt F8VZX2),0.03,–,0.158,–,-0.04,–,-0.111,-0.018,–,–
PEX5 isoform 4 (UniProt P50542),–,0.064,-0.048,-0.15,–,–,–,–,–,–
PSMC1 (UniProt G3V4X1),–,–,-0.045,–,–,-0.106,-0.036,–,-0.105,-0.071
PDE4A (UniProt P27815),-0.442,–,0.07,0.098,–,0.112,–,–,-0.016,–
POLB (UniProt P06746),–,-0.155,0.215,–,–,0.037,0.199,–,-0.006,-0.022
PHC3 isoform 7 (UniProt Q8NDX5),0.287,-0.029,0.001,–,-0.121,-0.03,-0.153,0.203,0.05,–
PMVK (UniProt Q15126),–,0.198,0.083,0.064,0.047,–,-0.189,-0.144,–,0.073
PRKD2 (UniProt M0R346),–,0.038,–,–,–,–,–,–,–,0.06
PSD3 (UniProt Q9NYI0),-0.003,–,0.074,0.015,-0.003,0.141,0.036,0.069,-0.07,–
PUM1 (UniProt Q14671),-0.029,–,-0.076,0.037,–,–,–,–,–,0.032
PCID2 (UniProt Q5JVF3),-0.136,-0.025,-0.07,–,0.087,0.009,0.039,-0.023,0.175,0.013
PSMA3 (UniProt G3V4X5),-0.122,–,–,–,–,0.255,–,–,-0.18,–
PIGH (UniProt Q14442),-0.029,–,0.031,-0.127,0.003,-0.019,–,0.038,-0.009,0.04

# Reference: the supplement of paper PMC10849652
